Pf Dd2 growth: Plasmodium falciparum Dd2 growth inhibition | P. falciparum Dd2 growth, SYBR Green, 72 h | Potency, µM (doses to about 28.9 µM), most hits filed as inhibitors | actives 4.3% (n = 120,000) | AID 1347417; active = well fitted inhibition curve with a large enough effect; note: nearly all actives have a fitted effect of over 65% in size
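Infected erythrocytes (Dd2, 0.3% parasitemia, 2.5% hematocrit final) are added to compound in RPMI-1640/Albumax II medium, grown 72 h at 37C in low oxygen, then lysed with saponin/Triton-X containing SYBR Green and read by fluorescence.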
A number is an active result; [ ] = remark or other dose. The full list was thinned out, with hits kept by preference.

What do the screens show for `O=C1c2c(nc(COc3ccc4c(c3)OCO4)n2Cc2ccccc2)NCCN1CCOc1ccccc1`?
Pf Dd2 growth: inactive

What do the screens show for `COCC(=O)NC1CCC12CCN(Cc1ccc(C)o1)CC2` (stereo not drawn)?
Pf Dd2 growth: inactive

What do the screens show for `O=C1CO[C@H]2CN(Cc3ncc[nH]3)C[C@H]2N1Cc1ccccc1`?
Pf Dd2 growth: inactive

Results for COc1ccc(-c2nc(N3CCOCC3)cc3c2CN(Cc2ccccc2)C3=O)cn1 ?
Pf Dd2 growth: inactive

What do the screens show for `Cc1ccsc1CN1CCc2n[nH]c(=O)n2CC1`?
Pf Dd2 growth: inactive

How did COc1ccc(C(=O)NCC(=O)N2CCCCCCNC(=O)CC2c2ccccc2)cc1F (stereo not drawn) do in these assays?
Pf Dd2 growth: inactive

What do the screens show for `COc1ccc(-c2cc(C[C@H]3CNCC[C@H]3CC(=O)N3CCN(c4ccccc4OC)CC3)no2)cc1`?
Pf Dd2 growth: inactive

How did CCC(=O)Nc1cccc(C2OC(=O)N(Cc3ccc(C)cc3)C2C(=O)NCCOC)c1 (stereo not drawn) do in these assays?
Pf Dd2 growth: inactive

Results for CCN(CC)Cc1cnc2c(C(=O)N3CCCCCCC3)cnn2c1 ?
Pf Dd2 growth: inactive

How did CCOC(=O)COc1ccc(/C=C(\C#N)c2nc3ccc(C)cc3[nH]2)cc1OC do in these assays?
Pf Dd2 growth: inactive

What do the screens show for `Cc1ccc(-c2ccccc2C=O)c(C)c1`?
Pf Dd2 growth: inactive

What do the screens show for `NCc1cccc(-c2ccccn2)c1`?
Pf Dd2 growth: inactive

What do the screens show for `CC(C)CCNC(=O)N1CCC2(CC1)C(=O)N(C)c1ccccc12`?
Pf Dd2 growth: inactive

Results for Cc1onc(-c2cnn(C)c2NCc2ccc(C#N)cc2)c1C(=O)N1CCCC1 ?
Pf Dd2 growth: inactive

How did O=C(Cn1nc2n(c1=O)CCCCC2)NCc1ccc(Cl)cc1 do in these assays?
Pf Dd2 growth: inactive

Results for Cc1c(F)cccc1NC(=O)N1CCC(OC2CCN(Cc3ccccc3)CC2)CC1 ?
Pf Dd2 growth: 4.5µM

Results for O=C(Cc1c[nH]c2ncc(-c3cccnc3)cc12)NC1CC1 ?
Pf Dd2 growth: inactive

How did CC(=O)Nc1ccc(CN(CCN2CCCCC2)CC2CCCN(C3CCCC3)C2)cc1 (stereo not drawn) do in these assays?
Pf Dd2 growth: inactive

How did CC1CCN(S(=O)(=O)c2ccc(C(=O)Nc3sc4c(c3C(N)=O)CC(C)(C)NC4(C)C)cc2)CC1 do in these assays?
Pf Dd2 growth: inactive

Results for COc1cc(OC)c(-c2c(-c3ccccc3)ncn2CCF)cc1OC ?
Pf Dd2 growth: 10µM

Results for CCc1cc(=O)n(CC(=O)Nc2ccc(OC)c(OC)c2)c(-c2cccc(F)c2)n1 ?
Pf Dd2 growth: inactive

Results for Cc1ccc(CNC(=O)Cn2c(=O)c(-c3noc(C)n3)c3n(c2=O)CCCCC3)cc1 ?
Pf Dd2 growth: inactive

Results for COc1ccc(C(=O)Nc2ccc(-c3noc([C@@H]4CCCN4Cc4c[nH]c5ccccc45)n3)cn2)cc1 ?
Pf Dd2 growth: 7.9µM

What do the screens show for `c1ccc2c(CN3CCn4c(nnc4C4CCCNC4)C3)cccc2c1` (stereo not drawn)?
Pf Dd2 growth: inactive

What do the screens show for `CCN(CC)Cc1cnc2c(C(=O)N3CC[C@H]4CNC[C@H]43)cnn2c1`?
Pf Dd2 growth: inactive

Results for Cc1cc(C(=O)N2CCC(C(=O)N3CCCCCCNC(=O)CC3)CC2)n(C)n1 ?
Pf Dd2 growth: inactive

What do the screens show for `COc1ncccc1-c1nccn2c(C3CN(Cc4c[nH]c5ccccc45)C3)ncc12`?
Pf Dd2 growth: 3.55µM

Results for COc1ccc(CN[C@H]2C[C@@H](Cc3cc(CCO)on3)C2(C)C)cc1 ?
Pf Dd2 growth: inactive

How did COc1ccc(NC(=O)Cn2c(-c3ccccc3)nc(C)c(CCO)c2=O)cc1OC do in these assays?
Pf Dd2 growth: inactive

Results for COc1ccc(C(=O)N2CCC3(CC2)COc2ccccc2[S+](=O)([O-])N3)cc1 ?
Pf Dd2 growth: inactive

What do the screens show for `CN(Cc1ccc(-c2ccccc2)cc1)Cc1ccc(C(F)(F)F)cc1`?
Pf Dd2 growth: inactive

Results for CCOC(=O)C1CCCN(C(=O)c2ccc3c(c2)N(Cc2ccc(Cl)cc2)C(=O)c2ccccc2S3=O)C1 (stereo not drawn) ?
Pf Dd2 growth: 11µM

Results for O=C1NC2(CCCN(Cc3ccccc3)C2)Oc2ccccc21 (stereo not drawn) ?
Pf Dd2 growth: 12.6µM

What do the screens show for `O=C(NCc1ccco1)N1CC(c2noc(C3CCCN3CC3CC3)n2)C1` (stereo not drawn)?
Pf Dd2 growth: inactive

What do the screens show for `O=C(NC1CC1)c1cccn2nccc12`?
Pf Dd2 growth: inactive

Results for O=C(N1CCC2(CC1)CC(Cc1nc(-c3cccnc3)no1)CCO2)C1(c2ccccc2)CC1 (stereo not drawn) ?
Pf Dd2 growth: 7.9µM

Results for CCCCCNc1ncnc2c1CN(c1ccc(OC)cc1)C(=O)CN2C ?
Pf Dd2 growth: inactive

Results for N#Cc1ccc(C(=O)NCc2ccc3c(c2)CCN3C(=O)c2ccc(F)cc2)cc1 ?
Pf Dd2 growth: 5µM

How did CCN1C(=O)c2ccccc2S(=O)c2ccc(C(=O)N3CCN(c4ccc(F)cc4)CC3)cc21 (stereo not drawn) do in these assays?
Pf Dd2 growth: 8.9µM

What do the screens show for `CCOC(=O)c1cc(-c2ccc(C)cc2)n(CCC(=O)NCc2ccccc2)c1C`?
Pf Dd2 growth: 8.9µM

How did COc1ccc(C(=O)NCC2c3cc(OC)c(OC)cc3CCN2C(=O)Nc2ccccc2F)cc1 (stereo not drawn) do in these assays?
Pf Dd2 growth: inactive

Results for COc1ccccc1N1CCN(C(=O)C[C@@H]2CCNC[C@@H]2Cc2cc(COc3ccccc3)on2)CC1 ?
Pf Dd2 growth: inactive

Results for CCC(C)NC(=O)c1cnn(-c2ccc(Cl)cc2)c1C1CCN(C(=O)OC(C)(C)C)CC1 (stereo not drawn) ?
Pf Dd2 growth: 11µM

What do the screens show for `CCOc1ccccc1NC(=O)N1CCCC(c2noc(COC)n2)C1` (stereo not drawn)?
Pf Dd2 growth: inactive

How did CN(Cc1nc(-c2ccncc2)no1)C1CCC2(CCNCC2)CC1 do in these assays?
Pf Dd2 growth: inactive

What do the screens show for `Cc1ccc(CN2C(=O)C3(CCOCC3)CC2c2nnnn2C(C)(C)C)cc1` (stereo not drawn)?
Pf Dd2 growth: inactive

What do the screens show for `Cc1ccccc1-n1c(/C=C/c2c(C)[nH]c3ccccc23)nc2ccccc2c1=O`?
Pf Dd2 growth: 3.2µM

Results for O=C(CN1C(=O)NC2(CCCCC2)C1=O)NC1CCc2ccccc21 (stereo not drawn) ?
Pf Dd2 growth: inactive

What do the screens show for `O=C(c1ccncc1)N1CCc2nc3cc(-c4ccccc4Cl)[nH]n3c(=O)c2C1`?
Pf Dd2 growth: inactive[5.79 µM]

How did COCCN1CCNc2nc(COc3ccc(Oc4ccccc4)cc3)n(Cc3ccccc3)c2C1=O do in these assays?
Pf Dd2 growth: inactive

How did Cc1n[nH]c(C)c1CN1CCC2(CC1)CN(Cc1ccccc1)CC2CO (stereo not drawn) do in these assays?
Pf Dd2 growth: inactive

How did CC(=O)N1CCC([C@@H]2CN(C(=O)c3ccc(C#N)cc3)C[C@H]2CO)CC1 do in these assays?
Pf Dd2 growth: inactive

Results for CCc1c(CN2CCN(c3cccc(C)c3)C(C)C2)csc1C (stereo not drawn) ?
Pf Dd2 growth: inactive

Results for O=C(O)c1ccc(-c2nc3ncccc3[nH]2)cc1 ?
Pf Dd2 growth: inactive

How did CN1CCN(C(=O)CCc2nc(C3CCCN3C(=O)NCCc3ccccc3)no2)CC1 (stereo not drawn) do in these assays?
Pf Dd2 growth: inactive

How did O=C(c1ccco1)N1CCC(c2nc(C3CCOCC3)no2)CC1 do in these assays?
Pf Dd2 growth: inactive

How did CC(C)CCNC(=O)c1cnc2c(c1)N(C(=O)Cc1ccc(C(C)C)cc1)CCC2 do in these assays?
Pf Dd2 growth: inactive

Screens (PubChem)
